Screen size: about 310,000 compounds; about 14,000 (4.5%) showed an effect of 50% or more. The effect is printed as a negative number. The list comes from a sample in which strong results are over-represented; it also holds similar structures and randomly drawn compounds.
What follows are molecules tested against human ether-à-go-go-related gene (hERG) potassium channel (human, UniProt Q12809) (assay: primary screen, population patch clamp on CHO cells stably expressing hERG; higher = less effect of the substance).
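Also: peak tail current of the secondary pulse compared with the same well before compound.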

Chain of human ether-à-go-go-related gene (hERG) potassium channel (Q12809 whole entry, looked up): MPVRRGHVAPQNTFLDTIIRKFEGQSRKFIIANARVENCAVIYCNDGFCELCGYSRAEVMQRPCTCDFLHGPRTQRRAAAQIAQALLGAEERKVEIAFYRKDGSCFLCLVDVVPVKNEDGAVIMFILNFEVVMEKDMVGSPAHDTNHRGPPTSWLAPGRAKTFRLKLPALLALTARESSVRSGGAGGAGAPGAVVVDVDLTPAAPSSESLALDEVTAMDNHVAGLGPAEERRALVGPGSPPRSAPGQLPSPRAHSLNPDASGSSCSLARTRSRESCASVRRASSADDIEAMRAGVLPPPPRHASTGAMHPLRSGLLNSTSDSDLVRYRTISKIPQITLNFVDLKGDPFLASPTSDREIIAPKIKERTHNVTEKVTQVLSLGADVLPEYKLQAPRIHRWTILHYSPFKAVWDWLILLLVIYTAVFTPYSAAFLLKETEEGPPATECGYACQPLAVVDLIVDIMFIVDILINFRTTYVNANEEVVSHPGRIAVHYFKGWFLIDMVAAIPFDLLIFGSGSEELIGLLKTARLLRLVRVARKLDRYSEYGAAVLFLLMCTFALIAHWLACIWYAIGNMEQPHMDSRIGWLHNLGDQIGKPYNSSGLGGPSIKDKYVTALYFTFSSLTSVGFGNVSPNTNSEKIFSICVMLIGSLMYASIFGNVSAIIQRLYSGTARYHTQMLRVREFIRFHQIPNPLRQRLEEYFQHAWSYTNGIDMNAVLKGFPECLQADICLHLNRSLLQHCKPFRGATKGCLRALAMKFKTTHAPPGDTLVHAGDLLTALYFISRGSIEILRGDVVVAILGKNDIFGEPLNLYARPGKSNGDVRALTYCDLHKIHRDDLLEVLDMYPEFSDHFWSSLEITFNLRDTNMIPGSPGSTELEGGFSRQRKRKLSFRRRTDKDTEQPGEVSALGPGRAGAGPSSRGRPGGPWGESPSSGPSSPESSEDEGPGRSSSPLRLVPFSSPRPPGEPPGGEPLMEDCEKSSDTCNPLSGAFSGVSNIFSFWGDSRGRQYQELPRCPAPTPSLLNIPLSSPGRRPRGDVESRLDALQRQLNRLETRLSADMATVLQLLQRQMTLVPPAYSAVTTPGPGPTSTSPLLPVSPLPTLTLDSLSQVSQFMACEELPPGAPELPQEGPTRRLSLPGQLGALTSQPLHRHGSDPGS

Row | SMILES | hERG current change (%, negative = inhibition) at 10uM
1 | C=CCN1C(=O)c2ccc(C(=O)N(C)CC(=O)Nc3ccc(Br)cc3C)cc2C1=O | -52.5%
2 | COc1ccc(CNC(=O)C2CCN(c3nc(OC)nc(OC)n3)CC2)cc1 | -65.1%
3 | C=CCc1ccc(OCC(O)COc2ccc(CC=C)cc2OC)c(OC)c1 | -24.5%
4 | Cc1ccccc1NC(=O)CN1C(=O)S/C(=C\c2ccc(-c3cccc(C(=O)O)c3C)o2)C1=O | 23.7%
5 | O=c1[nH]nc(Cc2ccccc2)c2ccccc12 | 4.16%
6 | COc1cccc2c1c(NC(=O)Nc1ccc(F)cc1F)nn2C | 15.3%
7 | CCN1CCN(c2cc(C)c3cc(NC(=O)c4cccs4)ccc3n2)CC1 | -55.1%
8 | COc1cccc(CNC(=O)CSc2nc3ccc(C)cc3[nH]2)c1 | 6.22%
9 | Cc1ccc(S(=O)(=O)N(CC(O)CN2CCOCC2)c2cccc([N+](=O)[O-])c2)cc1 (stereo not shown) | -34.5%
10 | CCCCOc1ccc(/C=N/NC(=S)Nc2cccc(C)c2C)cc1 | -15.8%
11 | CCN1C(=O)/C(=C2\C=Cc3cc(C)ccc3N2CC)OC1=S | 0.13%
12 | O=C(NCC1CCCO1)c1cc(-c2ccncc2)nc2ccc(S(=O)(=O)N3CCOCC3)cc12 (stereo not shown) | -24.5%
13 | Cc1cc(O)cc(O)c1C=NCc1ccco1 | -8.53%
14 | O=C(c1ccc(N2CCCCC2)c([N+](=O)[O-])c1)N1CCN(c2ccccn2)CC1 | -66.8%
15 | CCOC(=O)C1CCN(C(=O)c2cc(S(=O)(=O)N3CCCCCC3)ccc2OC)CC1 | -50.8%
16 | O=C1CCc2cc(S(=O)(=O)N3CCN(Cc4ccc5c(c4)OCO5)CC3)ccc2N1 | -70.1%
17 | N#C/C(=C\c1c(N2CCN(c3ccccc3)CC2)nc2ccccn2c1=O)S(=O)(=O)c1ccccc1 | 2.28%
18 | Cc1ccc(S(=O)(=O)CCC(=O)Nc2ccc(Br)cc2)cc1 | -7.37%
19 | CCCCCCCCCCOC(=O)Cn1c(COc2ccccc2)[n+](C)c2ccccc21.[Cl-] | -76.1%
20 | Cc1cn(C(=O)c2cccc(Br)c2)c(C)n1 | 15%
21 | COCCn1c(SCC(=O)Nc2ccc(Cl)cn2)nc2ccccc21 | -32.1%
22 | CC1CCN(S(=O)(=O)c2ccc(C(=O)NC3CCS(=O)(=O)C3)cc2)CC1 (stereo not shown) | -5.94%
23 | CCCOc1ccc(/C=N/NC(=O)CN2CCCCC2)cc1 | -49.7%

Row | SMILES | hERG current change (%, negative = inhibition) at 10uM
24 | Cc1cc(C)nc(N2CCCC(C(=O)Nc3ccc4nc(C)c(C)nc4c3)C2)n1 (stereo not shown) | 9.96%
25 | COc1ccc(CCC(=O)Nc2ccc3c(c2)OCO3)cc1 | 2.6%
26 | Cc1cccc(NC(=O)CN2CCN(C(=O)CNC(=O)Cc3cccc4ccccc34)CC2)c1C | -57.4%
27 | CN(C)C(=O)CSc1nc2ccccc2c(=O)[nH]1 | 22%
28 | O=C(NCc1ccccc1)C(=O)NCC1OCCN1S(=O)(=O)c1ccc2c(c1)OCCO2 (stereo not shown) | -3.14%
29 | Cc1ccc(NC(=O)c2ccc(-n3cncn3)c([N+](=O)[O-])c2)cc1 | -17.9%
30 | CC(Oc1ccc([N+](=O)[O-])cc1)C(=O)NCC1CCCO1 (stereo not shown) | -7.02%
31 | COc1cc(/C=N/NC(=O)c2ccncc2)ccc1OCc1cnc(Cl)s1 | 2.43%
32 | Cc1cc(C)c(C#N)c(N2CCN(CCOc3ccc(Cl)cc3)CC2)n1 | -33.6%
33 | COc1ccc2c(c1)[nH]c1c(Cl)ncnc12 | 3.14%
34 | COC(=O)C1=C(C)N(Cc2ccccc2)C(=NCC(C)C)N[C@H]1c1ccccc1 | -55.9%
35 | C=CCc1cccc(CNc2cnc3ccccc3c2)c1O | -4.21%
36 | Cc1[nH]c(C)c(S(=O)(=O)Nc2ccc(OC(F)(F)F)cc2)c1C(=O)N1CCCCC1 | -7.79%
37 | O=C(Nc1nnc(-c2ccco2)s1)c1ccccc1 | 8.26%
38 | Oc1ccccc1N=N/C(=N/Nc1ccccc1O)c1ccccc1 | 8.83%
39 | Cc1nn(CC#N)c(=O)n1-c1ccccc1 | 8.38%
40 | CC(C)OP(=O)(OC(C)C)/C(C=O)=N\Nc1ccc([N+](=O)[O-])cc1 | -55.1%
41 | COc1ccc(CCNC(=O)CSCC(=O)Nc2ccccc2)cc1OC | 17.8%
42 | Cc1cccc(OCC(O)CN2CCN(CCN3C(=O)c4cccc5cccc(c45)C3=O)CC2)c1C (stereo not shown) | -35.7%
43 | CC(=O)c1ccccc1OCC(O)CN1CCN(CCN2C(=O)c3cccc4cccc(c34)C2=O)CC1 (stereo not shown) | -73.3%
44 | COc1ccc(-c2noc3c2-c2nc(-c4cccc(C)c4)sc2CC3)cc1 | 7.57%
45 | Brc1ccc(-c2nnc(-c3ccccc3)c(N3CCSCC3)n2)cc1 | 4.62%
46 | CCN1C(=O)[C@H]2[C@@H](c3ccc(C)cc3)N3C(=O)N(c4ccc(C(F)(F)F)cc4)C(=O)[C@@]3(CC(C)C)[C@H]2C1=O | 14.6%
